The text below walks through data of PubChem BioAssay.

The nature of test [1]: inhibitors of TNFa-induced NFkB p65 translocation, primary screen, imaging, HUVEC, MLSMR starter and 10KST1 sets (AID 438;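 active = inhibition above 20% together with a positive visual image hit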;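 note: compound added about 3h40 before a 20 min TNFalpha stimulation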;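 for inhibition: signal is the nuclear over cytoplasmic p65 intensity ratio per well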). To be noted: HUVEC TNFa-induced p65 nuclear translocation; cell count: measured here: nuclei count (cytotoxicity indicator), at 2.08 µM; inhibition: at 2 µM, stronger effect = higher value, 0% TNFa-plus-vehicle, 100% no-TNFa wells.
A short description of test [2]: reduction of polyQ htt aggregates in cells – imaging, exon1htt(103Q)mCFP cells, high-content imaging, primary screen (AID 483;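 active = visual image review flags a hit and inhibition of aggregation exceeds 20%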;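 note: compound exposure lasted 3 days before fixation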;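 for nuclei count: percent of the per-plate median nuclei count of sample wells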). Conditions: exon1htt(103Q)mCFP cell line, aggregate imaging, at 2 µM; inhibition of aggregation: stronger effect = higher value; nuclei count: measured here: cell count, toxicity.
The nature of test [3]: endothelial E-selectin expression blockers – imaging, HUVEC, immunofluorescence, MLSMR starter and 10KST1 sets, primary screen (AID 487;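 active = visually confirmed hit in the image check and inhibition above 20%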;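 for inhibition: signal is fraction of cell area covered by stained E-selectin grains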;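 for nuclei count: 100% = median nuclei count of all wells on the same plate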). Conditions: HUVEC TNFalpha-induced E-selectin immunofluorescence imaging, at 2 µM; inhibition: stronger effect = higher value; nuclei count: measured here: cell number, toxicity.
In test [4] the target is Voltage-gated potassium channel subunit beta-2 (Rattus norvegicus) (UniProt P62483). The experiment in a line: inhibitors of rat Kvbeta2 reductase activity – biochemical, NADPH fluorescence, primary screen (AID 622;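 active = fluorescence slope higher than the sample average by over 3 SD, cut at about -0.22 in these data, passing the limit was not always enough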;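 note: slope of raw intensity against log time taken from 70 to 1610 s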). Conditions: recombinant KvBeta, 4-cyanobenzaldehyde reduction, at 10 µM, stronger effect = higher value.
Sequence of Voltage-gated potassium channel subunit beta-2 (Rattus norvegicus) (P62483 whole entry, looked up): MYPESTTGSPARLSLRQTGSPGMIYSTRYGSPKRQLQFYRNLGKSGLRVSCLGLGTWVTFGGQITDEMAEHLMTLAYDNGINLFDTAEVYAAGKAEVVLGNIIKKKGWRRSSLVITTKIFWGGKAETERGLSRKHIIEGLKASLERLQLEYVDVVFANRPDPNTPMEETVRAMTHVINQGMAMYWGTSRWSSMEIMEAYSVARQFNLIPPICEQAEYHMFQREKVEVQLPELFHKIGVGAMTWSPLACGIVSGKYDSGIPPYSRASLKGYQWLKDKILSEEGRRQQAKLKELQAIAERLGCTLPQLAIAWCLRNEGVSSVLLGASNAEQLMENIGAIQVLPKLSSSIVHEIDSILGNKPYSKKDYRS
For test [5] the target is unchanged. The experiment in a line: enhancers of rat Kvbeta2 NADPH turnover – biochemical, NADPH fluorescence, primary screen (AID 623;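 active = NADPH fluorescence slope more negative than the mean of all samples by about 3 SD, 99.7% confidence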;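 note: fluorescence intensity change per second fitted from 20 to 320 s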). To be noted: Recombinant KvBeta, NADPH fluorescence decrease slope, 10 min; at 10 µM; stronger effect = lower value.
For test [6], the target named is Alpha-2C adrenergic receptor (Homo sapiens) (UniProt P18825). In words: compounds altering alpha2C-coupled GIRK flux – cell-based, HEK293 alpha2C/GIRK1/2, thallium flux, primary screen (AID 624;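 active = fluorescence slope after compound addition differing from the mean of all screened samples at 99.7% confidence, in either direction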;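 note: slope of fluorescence ratio to pre-addition baseline per second over 15 to 24 s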). To be noted: thallium flux BTC fluorescence, at 10 µM, actives lie on both sides.
Sequence of Alpha-2C adrenergic receptor (Homo sapiens) (P18825 whole entry, looked up): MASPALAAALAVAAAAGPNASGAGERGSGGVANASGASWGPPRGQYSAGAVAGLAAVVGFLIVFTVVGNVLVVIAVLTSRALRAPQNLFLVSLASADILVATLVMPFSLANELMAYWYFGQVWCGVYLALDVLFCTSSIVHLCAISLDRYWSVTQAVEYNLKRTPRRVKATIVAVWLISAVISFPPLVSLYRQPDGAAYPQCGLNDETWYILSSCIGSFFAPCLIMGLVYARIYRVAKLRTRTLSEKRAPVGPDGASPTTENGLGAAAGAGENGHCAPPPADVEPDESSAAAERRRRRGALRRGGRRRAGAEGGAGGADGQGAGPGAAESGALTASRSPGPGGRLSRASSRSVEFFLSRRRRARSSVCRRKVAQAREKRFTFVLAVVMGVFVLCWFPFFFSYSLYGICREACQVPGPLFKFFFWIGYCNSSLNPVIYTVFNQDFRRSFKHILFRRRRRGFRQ
Test [7] can be described thus: blockers of RIG-like receptor reporter activation – cell-based, Sendai virus stimulus, luciferase, 10K MLSCN set, TLR/RLR signaling modifier project, primary screen (AID 602276;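 active = inhibition at or above 50% at 10 µM; inactive = inhibition below 50%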;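 note: firefly luciferase from ISG56 promoter only with Renilla not read in this screen; 0% = Sendai virus plus DMSO and 100% = medium plus DMSO without virus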). Conditions: HEK293 RL24 IRF3 luciferase reporter, at 10 µM, stronger effect = higher value. A general note: Reporter assays use an easily measured gene product as a stand-in for the process of interest.

A short description of test [8]: TLR3 IRF3 reporter activation blockers – cell-based, poly I:C stimulus, luciferase, 10K MLSCN set, primary screen (AID 602277). To be noted: HEK293-TLR3 RL24 IRF3 luciferase reporter, at 10 µM, stronger effect = higher value.

Activity calls are given as the source filed them.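 Rule for the calls, unless noted: active = inhibition of the reporter signal at or above 50%; inactive = inhibition below 50%.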

One may read the inhibition as the drop in the measured response relative to a control, in per cent. With `CC(=O)NCc1cccc(CNC(C)=O)n1`, the cell count in test [1] was 652. Also, the inhibition in test [1] was 9.2% (inactive); in test [3], -92.7% (inactive); in test [7], 12% (inactive); in test [8], 14.4% (inactive). The inhibition of aggregation in test [2] is -29% (inactive). Further, the nuclei count in test [2] was 109%; in test [3], 101%. In addition, the fluorescence slope in test [4] is -0.432 (inactive). Also, the NADPH fluorescence slope in test [5] is -2.5e-05 (inactive). In addition, the slope in test [6] was 0.00626 (inactive).
Consider `COC(=O)C(C#N)C(=C1C(=O)CC(C)(C)CC1=O)c1ccc(O)cc1` (centres undefined), for which, in test [1], the cell count came to 315. The inhibition in test [1] was 1.2% (inactive); in test [3] it was 15% (inactive); in test [7], 9.88% (inactive); in test [8], 10.9% (inactive). In addition, in test [2], the inhibition of aggregation was 12% (inactive). Further, the nuclei count in test [2] is 92.7%; in test [3] it was 109%. The fluorescence slope in test [4] was -0.319 (inactive). Besides, in test [5], the NADPH fluorescence slope was -2.3e-05 (inactive). For the same compound, the slope in test [6] is 0.00607 (inactive).
For `CCCOC(=O)C1[C@H]2C(=O)N(CCCOC)C[C@]23C=C[C@H]1O3` (some centres undefined), in test [1], the cell count was 706. Also, the inhibition in test [1] was -12.9% (inactive); in test [3], -21.6% (inactive); in test [7], 11.7% (inactive); in test [8], 15.6% (inactive). In addition, the inhibition of aggregation in test [2] was -14.9% (inactive). Further, the nuclei count in test [2] turned out to be 112%; in test [3], 118%. Also, the fluorescence slope in test [4] was -0.605 (inactive). Also, the NADPH fluorescence slope in test [5] is 3.2e-05 (inactive). Further, the slope in test [6] is 0.00864 (inactive).
For the compound `Cc1c(C#N)c(N)c(C(=O)c2ccccc2)n1Cc1ccccc1`, the cell count in test [1] is 375. Besides, the inhibition in test [1] was 0% (inactive); in test [3] it was -38% (inactive); in test [7] it was -20.6% (inactive); in test [8] it was 0.155% (inactive). In test [2], the inhibition of aggregation was 15.4% (inactive). Besides, the results for the nuclei count in test [2] and in test [3] were 100% and 117%, respectively. Further, the fluorescence slope in test [4] was -0.512 (inactive). For the same compound, in test [5], the NADPH fluorescence slope is -1.4e-05 (inactive). For the same compound, in test [6], the slope is 0.0107 (inactive).
In the case of `COc1ccc(C2CC(c3ccc(C)cc3)Nc3ncnn32)cc1` (centres undefined), the cell count in test [1] was found to be 615. The inhibition in test [1] was -0.2% (inactive); in test [3], 30.7% (inactive); in test [7] it was 7.28% (inactive); in test [8] it was 16.4% (inactive). The inhibition of aggregation in test [2] is -9.1% (inactive). The results for the nuclei count in test [2] and in test [3] were 107% and 98.3%, respectively. Further, the fluorescence slope in test [4] is -0.524 (inactive). The NADPH fluorescence slope in test [5] was -2.3e-05 (inactive). In addition, the slope in test [6] was 0.00685 (inactive).
Regarding `COc1ccc(C(=O)N2CCN(C3CCCCC3)CC2)c(OC)c1`, the cell count in test [1] came out at 324. The inhibition in test [1] was -0.9% (inactive); in test [3], -48.1% (inactive); in test [7], 1% (inactive); in test [8], 12.4% (inactive). In test [2], the inhibition of aggregation was -21.3% (inactive). Also, the nuclei count was found to be 83.3% in test [2] and 138% in test [3]. The fluorescence slope in test [4] is -0.609 (inactive). For the same compound, the NADPH fluorescence slope in test [5] was -1.5e-05 (inactive). Besides, the slope in test [6] is 0.00408 (inactive).
On to `Cn1c(=O)c2c(nc(SCCCC#N)n2Cc2c(F)cccc2Cl)n(C)c1=O`, for which the cell count in test [1] was 868. Also, the inhibition in test [1] is 0.6% (inactive); in test [3] it was -6.8% (inactive); in test [7], -9.31% (inactive); in test [8] it was 7.45% (inactive). Moreover, the inhibition of aggregation in test [2] was 9.8% (inactive). Also, the nuclei count came to 82.3% in test [2] and 108% in test [3]. The fluorescence slope in test [4] was -0.589 (inactive). Also, in test [5], the NADPH fluorescence slope was -6.6e-06 (inactive). Further, in test [6], the slope was 0.00598 (inactive).
In the case of `c1ccc2c(c1)nc(-c1ccncc1)n1nnnc21`, the cell count in test [1] is 517. In addition, the inhibition in test [1] was -8.5% (inactive); in test [3] it was -111% (inactive); in test [7], 7.9% (inactive); in test [8], 0.706% (inactive). For the same compound, in test [2], the inhibition of aggregation was 8.6% (inactive). For the same compound, the nuclei count in test [2] was found to be 104%; in test [3], 179%. Besides, the fluorescence slope in test [4] is -0.359 (inactive). Further, the NADPH fluorescence slope in test [5] is -1.7e-05 (inactive). Also, the slope in test [6] was 0.00824 (inactive).
With `CCOC(=O)CSC1=C(C#N)C(c2ccc(Cl)cc2)C(C(=O)OC)C(=O)N1` (centres undefined), in test [1], the cell count was 495. In addition, the inhibition in test [1] was 4.4% (inactive); in test [3] it was -80% (inactive); in test [7], 7.95% (inactive); in test [8], 25.3% (inactive). The inhibition of aggregation in test [2] was -24.6% (inactive). The nuclei count in test [2] was 40.5%; in test [3], 95.7%. Besides, the fluorescence slope in test [4] is -0.394 (inactive). Also, the NADPH fluorescence slope in test [5] was -5.6e-05 (inactive). Besides, in test [6], the slope was 0.00371 (inactive).
As to `C/C(N)=C(/C#N)C(=O)COC(=O)c1cc(S(=O)(=O)N2CCCCC2)ccc1C`, the cell count in test [1] stood at 508. Further, the inhibition in test [1] was 7.7% (inactive); in test [3], 12.6% (inactive); in test [7], 7.49% (inactive); in test [8], 6.72% (inactive). In addition, the inhibition of aggregation in test [2] is -28.1% (inactive). The nuclei count turned out to be 104% in test [2] and 85.7% in test [3]. In test [4], the fluorescence slope was -0.366 (inactive). The NADPH fluorescence slope in test [5] was 1.2e-05 (inactive). Further, in test [6], the slope was 0.00665 (inactive).
Regarding `CC1(C(=O)NC2CCCCC2)CCC(=O)N1Cc1cccs1` (centres undefined), the cell count in test [1] is 803. The inhibition is -0.6% (inactive) in test [1], -78.3% (inactive) in test [3], -11.7% (inactive) in test [7] and 12.6% (inactive) in test [8]. Further, the inhibition of aggregation in test [2] is 1.4% (inactive). For the same compound, the results for the nuclei count in test [2] and in test [3] were 104% and 130%, respectively. Besides, in test [4], the fluorescence slope was -0.594 (inactive). The NADPH fluorescence slope in test [5] is -2.7e-05 (inactive). Also, the slope in test [6] was 0.00547 (inactive).
With `O=C1CC(c2cccnc2)c2cc3c(cc2N1)OCO3` (centres undefined), the cell count in test [1] is 451. Further, the inhibition in test [1] was -1.2% (inactive); in test [3] it was -79.3% (inactive); in test [7], 0.756% (inactive); in test [8] it was 25% (inactive). The inhibition of aggregation in test [2] is -3.3% (inactive). Further, the results for the nuclei count in test [2] and in test [3] were 104% and 102%, respectively. The fluorescence slope in test [4] is -0.527 (inactive). Also, in test [5], the NADPH fluorescence slope is -6.9e-06 (inactive). In addition, the slope in test [6] was 0.00697 (inactive).
With `COCCn1nnnc1C(c1ccc(OC)cc1)N1CCN(c2ccccc2F)CC1` (centres undefined), in test [1], the cell count was determined as 476. Moreover, the inhibition in test [1] was -1.9% (inactive); in test [3], -30.1% (inactive); in test [7], 14.5% (inactive); in test [8], 22.9% (inactive). Besides, in test [2], the inhibition of aggregation is -4.8% (inactive). Besides, the figures for the nuclei count in test [2] and in test [3] were 131% and 104%, respectively. Further, in test [4], the fluorescence slope is -0.585 (inactive). In addition, the NADPH fluorescence slope in test [5] is -9.6e-06 (inactive). Further, in test [6], the slope is 0.00546 (inactive).
As to `CCOC(=O)c1ccc(NS(=O)C23CC4CC(CC(C4)C2)C3)cc1` (centres undefined), the cell count in test [1] is 406. In addition, the inhibition in test [1] is -1.1% (inactive); in test [3] it was -53.8% (inactive); in test [7], -1.97% (inactive); in test [8] it was 6.33% (inactive). For the same compound, the inhibition of aggregation in test [2] is -7.1% (inactive). Further, the nuclei count is 111% in test [2] and 134% in test [3]. In addition, the fluorescence slope in test [4] is -0.458 (inactive). For the same compound, in test [5], the NADPH fluorescence slope was -9e-06 (inactive). In addition, in test [6], the slope is 0.00476 (inactive).
